Results on 14 molecules are retold here after PubChem BioAssay.

Active and inactive are the calls of the source.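 The calls were made as follows, unless noted: active = fluorescence slope higher than the sample average by over 3 SD (cut at about -0.22 in these data, passing the limit was not always enough); inactive = the rest.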

In general, inhibition refers to the change of the read-out against control, counted positive when it falls.

A short description of test [1]: inhibitors of TNFa-induced NFkB p65 translocation, primary screen, imaging, HUVEC, MLSMR starter and 10KST1 sets (AID 438;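 active = inhibition above 20% together with a positive visual image hit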;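 also: compound added about 3h40 before a 20 min TNFalpha stimulation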;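 as to inhibition: signal is the nuclear over cytoplasmic p65 intensity ratio per well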). The following applies: HUVEC TNFa-induced p65 nuclear translocation; cell count: measured here: nuclei count (cytotoxicity indicator), at 2.08 µM; inhibition: at 2 µM, stronger effect = higher value, 0% TNFa-plus-vehicle, 100% no-TNFa wells.
Test [2] in a line: inhibitors of mutant huntingtin aggregation, primary screen, imaging, exon1htt(103Q)mCFP cells, high-content imaging (AID 483;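 active = visual image review flags a hit and inhibition of aggregation exceeds 20%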;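 also: compound exposure lasted 3 days before fixation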;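 as to nuclei count: percent of the per-plate median nuclei count of sample wells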). Conditions: exon1htt(103Q)mCFP cell line, aggregate imaging, at 2 µM; inhibition of aggregation: stronger effect = higher value; nuclei count: measured here: cell count, toxicity.
A short description of test [3]: inhibitors of E-selectin induction by TNFa, primary screen, imaging, HUVEC, immunofluorescence, MLSMR starter and 10KST1 sets (AID 487;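 active = visually confirmed hit in the image check and inhibition above 20%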;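 as to inhibition: signal is fraction of cell area covered by stained E-selectin grains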;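 as to nuclei count: 100% = median nuclei count of all wells on the same plate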). The following applies: HUVEC TNFalpha-induced E-selectin immunofluorescence imaging, at 2 µM; inhibition: stronger effect = higher value; nuclei count: measured here: cell number, toxicity.
The target of test [4] is Voltage-gated potassium channel subunit beta-2 (Rattus norvegicus) (UniProt P62483). The experiment in a line: KvBeta enzyme negative modulators, primary screen, biochemical, NADPH fluorescence (AID 622).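 Also: slope of raw intensity against log time taken from 70 to 1610 s.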 Conditions: recombinant KvBeta, 4-cyanobenzaldehyde reduction, at 10 µM, stronger effect = higher value.
The target is the same in test [5]. The experiment in a line: KvBeta positive modulators, primary screen, biochemical, NADPH fluorescence (AID 623;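 active = NADPH fluorescence slope more negative than the mean of all samples by about 3 SD, 99.7% confidence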;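 also: fluorescence intensity change per second fitted from 20 to 320 s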). The following applies: Recombinant KvBeta, NADPH fluorescence decrease slope, 10 min; at 10 µM; stronger effect = lower value.
Test [6] concerns the target Alpha-2C adrenergic receptor (Homo sapiens) (UniProt P18825). The experiment in a line: modulators of alpha2C/GIRK thallium flux, primary screen, cell-based, HEK293 alpha2C/GIRK1/2 (AID 624;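 active = fluorescence slope after compound addition differing from the mean of all screened samples at 99.7% confidence, in either direction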;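 also: slope of fluorescence ratio to pre-addition baseline per second over 15 to 24 s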). The following applies: thallium flux BTC fluorescence, at 10 µM, actives lie on both sides.
Test [7] can be described thus: inhibitors of Sendai virus-induced IRF3 signaling, primary screen, TLR/RLR signaling modifier project, cell-based, Sendai virus stimulus, luciferase, 10K MLSCN set (AID 602276;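 active = inhibition at or above 50% at 10 µM; inactive = inhibition below 50%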;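 also: firefly luciferase from ISG56 promoter only with Renilla not read in this screen; 0% = Sendai virus plus DMSO and 100% = medium plus DMSO without virus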). The following applies: HEK293 RL24 IRF3 luciferase reporter, at 10 µM, stronger effect = higher value. On the technique in general: In a reporter assay the amount or activity of a reporter protein is the signal.

A short description of test [8]: inhibitors of poly I:C-induced TLR3 signaling, primary screen, cell-based, poly I:C stimulus, luciferase, 10K MLSCN set (AID 602277;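 active = inhibition of the reporter signal at or above 50%; inactive = inhibition below 50%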). Conditions: HEK293-TLR3 RL24 IRF3 luciferase reporter, at 10 µM, stronger effect = higher value.

Voltage-gated potassium channel subunit beta-2 (Rattus norvegicus), sequence (P62483 whole entry, looked up): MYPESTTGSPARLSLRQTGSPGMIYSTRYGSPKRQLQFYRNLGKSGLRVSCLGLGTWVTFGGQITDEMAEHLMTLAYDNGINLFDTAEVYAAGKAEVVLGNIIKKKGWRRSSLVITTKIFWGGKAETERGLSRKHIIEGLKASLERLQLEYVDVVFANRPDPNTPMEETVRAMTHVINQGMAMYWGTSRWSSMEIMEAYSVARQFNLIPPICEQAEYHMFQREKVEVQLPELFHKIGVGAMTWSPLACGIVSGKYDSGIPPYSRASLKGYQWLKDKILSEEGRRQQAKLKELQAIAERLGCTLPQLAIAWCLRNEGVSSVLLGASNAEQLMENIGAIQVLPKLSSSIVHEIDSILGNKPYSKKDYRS
Alpha-2C adrenergic receptor (Homo sapiens), sequence (P18825 whole entry, looked up): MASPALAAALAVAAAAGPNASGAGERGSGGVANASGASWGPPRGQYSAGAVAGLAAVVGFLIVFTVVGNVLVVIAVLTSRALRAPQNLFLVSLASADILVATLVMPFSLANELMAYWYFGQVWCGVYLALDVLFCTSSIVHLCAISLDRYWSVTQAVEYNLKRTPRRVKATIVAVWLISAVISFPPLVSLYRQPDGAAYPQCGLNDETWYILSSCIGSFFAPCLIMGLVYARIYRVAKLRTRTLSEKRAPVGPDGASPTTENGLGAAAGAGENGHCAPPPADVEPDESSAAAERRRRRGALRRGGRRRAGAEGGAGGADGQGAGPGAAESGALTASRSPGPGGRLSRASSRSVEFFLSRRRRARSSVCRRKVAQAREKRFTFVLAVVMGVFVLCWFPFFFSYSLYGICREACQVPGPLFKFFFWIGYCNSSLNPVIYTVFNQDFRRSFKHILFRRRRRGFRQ

As for `Cc1cccc(-c2c3c(=O)n(C)c(=O)n(C)c3cn2-c2ccc(O)cc2)c1`, the cell count in test [1] stood at 363. The inhibition in test [1] is -2.8% (inactive); in test [3], -49.7% (inactive); in test [7], 6.51% (inactive); in test [8] it was 17.1% (inactive). For the same molecule, the inhibition of aggregation in test [2] is 30.8% (inactive). For the same molecule, the nuclei count in test [2] came out at 90.3%; in test [3], 98.7%. In addition, in test [4], the fluorescence slope is -0.579 (inactive). Also, the NADPH fluorescence slope in test [5] is -2.6e-05 (inactive). The slope in test [6] is 0.00566 (inactive).
Turning to `CC(C)n1c(NCc2c[nH]c3ccccc23)nc2ccccc21`, the cell count in test [1] came out at 489. Further, the inhibition in test [1] is 1% (inactive); in test [3] it was -5.1% (inactive); in test [7], -4.81% (inactive); in test [8], -0.81% (inactive). The inhibition of aggregation in test [2] is 20.3% (inactive). The nuclei count stood at 54.6% in test [2] and 86.6% in test [3]. Besides, the fluorescence slope in test [4] was -0.511 (inactive). Further, the NADPH fluorescence slope in test [5] was -4.3e-05 (inactive). Besides, in test [6], the slope was 0.00272 (inactive).
Take `Cc1ccc2[nH]c(=O)c(CN(CCCN3CCOCC3)C(=O)Nc3cccc(Cl)c3)cc2c1`: in test [1], the cell count was 724. In addition, the inhibition in test [1] is 21.3% (inactive); in test [3], 8% (inactive); in test [7], 13.4% (inactive); in test [8], 4.8% (inactive). For the same molecule, the inhibition of aggregation in test [2] is -15.9% (inactive). Further, the nuclei count in test [2] turned out to be 89%; in test [3], 131%. Further, the fluorescence slope in test [4] was -0.597 (inactive). In test [5], the NADPH fluorescence slope is -5.2e-05 (inactive). In test [6], the slope is 0.00418 (inactive).
Consider `CCOC(=O)c1ccccc1NC1c2ccccc2C(=O)N1C1CCN(C(=O)OCC)CC1` (centres undefined), for which, in test [1], the cell count is 548. Further, the inhibition was -9.7% (inactive) in test [1], -10.1% (inactive) in test [3], 14.7% (inactive) in test [7] and 38.1% (inactive) in test [8]. In addition, the inhibition of aggregation in test [2] was -12% (inactive). For the same molecule, the nuclei count turned out to be 65.3% in test [2] and 109% in test [3]. Further, the fluorescence slope in test [4] is -0.463 (inactive). Besides, in test [5], the NADPH fluorescence slope is -3.3e-05 (inactive). For the same molecule, the slope in test [6] is 0.00667 (inactive).
For `COc1ccc(OC)c(S(=O)(=O)N2c3ccccc3CC2C)c1` (centres undefined), the cell count in test [1] amounted to 609. Also, the inhibition in test [1] is -6.3% (inactive); in test [3], -32% (inactive); in test [7], 5.85% (inactive); in test [8], 21.2% (inactive). In addition, the inhibition of aggregation in test [2] is 4.4% (inactive). The results for the nuclei count in test [2] and in test [3] were 84.6% and 123%, respectively. For the same molecule, in test [4], the fluorescence slope is -0.566 (inactive). The NADPH fluorescence slope in test [5] was 2.6e-06 (inactive). For the same molecule, in test [6], the slope was 0.00606 (inactive).
For `O=C1c2ccccc2C(Nc2ccc(F)c(Cl)c2)N1Cc1ccco1` (centres undefined), the cell count in test [1] came out at 778. Further, the inhibition in test [1] was -11.6% (inactive); in test [3], -37.8% (inactive); in test [7], 5.4% (inactive); in test [8] it was 26.8% (inactive). In addition, the inhibition of aggregation in test [2] was -4.9% (inactive). Also, the nuclei count in test [2] is 110%; in test [3], 105%. Moreover, the fluorescence slope in test [4] was -0.442 (inactive). In addition, the NADPH fluorescence slope in test [5] was -5.5e-05 (inactive). Besides, the slope in test [6] was 0.0049 (inactive).
Take `CC(C)CCNC(=O)C(c1cccs1)N(CC1CCCO1)C(=O)Cn1nnc2ccccc21` (centres undefined): the cell count in test [1] is 642. The inhibition in test [1] was 8.8% (inactive); in test [3], -132% (inactive); in test [7] it was 10.3% (inactive); in test [8] it was 35.6% (inactive). Further, the inhibition of aggregation in test [2] is 3.2% (inactive). For the same molecule, the figures for the nuclei count in test [2] and in test [3] were 85.4% and 97.1%, respectively. Moreover, the fluorescence slope in test [4] is -0.451 (inactive). In addition, the NADPH fluorescence slope in test [5] was -5.1e-05 (inactive). In test [6], the slope was 0.00299 (inactive).
`O=C(CSc1nc2ccccc2s1)N1CCOCC1`: the cell count in test [1] was found to be 330. Besides, the inhibition in test [1] was 0.5% (inactive); in test [3] it was -38.9% (inactive); in test [7] it was -27.4% (inactive); in test [8], -58.1% (inactive). The inhibition of aggregation in test [2] was -12.6% (inactive). Further, the nuclei count in test [2] was found to be 105%; in test [3] it was 118%. In test [4], the fluorescence slope is -0.525 (inactive). In addition, the NADPH fluorescence slope in test [5] is -1.9e-05 (inactive). Further, the slope in test [6] is 0.00424 (inactive).
For the molecule `Cc1cc(OCC(=O)N2CCCC2)cc(C)c1Cl`, the cell count in test [1] was 633. Moreover, the inhibition was 6.6% (inactive) in test [1], -128% (inactive) in test [3], 4.42% (inactive) in test [7] and -0.933% (inactive) in test [8]. Further, the inhibition of aggregation in test [2] was 3.4% (inactive). For the same molecule, the nuclei count in test [2] came to 95%; in test [3], 99.5%. Also, the fluorescence slope in test [4] is -0.601 (inactive). Moreover, in test [5], the NADPH fluorescence slope is -7.6e-05 (inactive). Besides, in test [6], the slope is 0.00573 (inactive).
As to `CC1CCCCN1C(=O)Cn1nnc(-c2cccnc2)n1` (centres undefined), the cell count in test [1] turned out to be 493. Further, the inhibition was 8% (inactive) in test [1], -23.4% (inactive) in test [3], 9.95% (inactive) in test [7] and 16.3% (inactive) in test [8]. Further, the inhibition of aggregation in test [2] is -12% (inactive). Besides, the nuclei count in test [2] was 93.1%; in test [3] it was 95.3%. The fluorescence slope in test [4] was -0.485 (inactive). For the same molecule, the NADPH fluorescence slope in test [5] is -4.8e-05 (inactive). Besides, the slope in test [6] was 0.00445 (inactive).
Consider `CCOCCCNC(=O)C1CCN(S(=O)(=O)N(CC(C)C)CC(C)C)CC1`, for which the cell count in test [1] stood at 689. For the same molecule, the inhibition is -5.1% (inactive) in test [1], -91.6% (inactive) in test [3], 16.6% (inactive) in test [7] and 19.9% (inactive) in test [8]. Besides, in test [2], the inhibition of aggregation is 17.3% (inactive). Also, the nuclei count in test [2] stood at 79.1%; in test [3], 100%. The fluorescence slope in test [4] is -0.503 (inactive). Further, in test [5], the NADPH fluorescence slope is -5.5e-05 (inactive). Moreover, in test [6], the slope was 0.00467 (inactive).
As for `Cc1ccccc1-n1nnc2c(=O)oc3ccccc3c21`, the cell count in test [1] came to 345. Also, the inhibition in test [1] is -1.6% (inactive); in test [3] it was -83% (inactive); in test [7], 12.8% (inactive); in test [8], 26.7% (inactive). In addition, in test [2], the inhibition of aggregation is 20.9% (inactive). The nuclei count in test [2] was determined as 98.5%; in test [3] it was 96.8%. Further, the fluorescence slope in test [4] was -0.347 (inactive). Besides, the NADPH fluorescence slope in test [5] is -3.7e-05 (inactive). The slope in test [6] was 0.00409 (inactive).
`CC1=C(C(=O)OC2CCCCC2)C(c2cccnc2)n2ncnc2N1` (centres undefined): the cell count in test [1] worked out at 271. Further, the inhibition in test [1] was -9.3% (inactive); in test [3] it was 21.9% (inactive); in test [7], 7.24% (inactive); in test [8], 26.4% (inactive). Further, the inhibition of aggregation in test [2] is 10.8% (inactive). Further, the nuclei count in test [2] was 77.6%; in test [3] it was 34.7%. The fluorescence slope in test [4] was -0.327 (inactive). Besides, the NADPH fluorescence slope in test [5] was -6.6e-06 (inactive). Besides, the slope in test [6] is 0.00388 (inactive).
In the case of `CN1CC=C2C(C#N)=C(N)C(C#N)(C#N)C(Cc3ccccc3)C2C1` (centres undefined), the cell count in test [1] worked out at 556. The inhibition was 10% (inactive) in test [1], -7.7% (inactive) in test [3], 4.84% (inactive) in test [7] and 8.81% (inactive) in test [8]. In addition, the inhibition of aggregation in test [2] was 0.5% (inactive). Besides, the nuclei count in test [2] is 81.2%; in test [3] it was 102%. Also, in test [4], the fluorescence slope is -0.507 (inactive). Moreover, the NADPH fluorescence slope in test [5] was -2.1e-05 (inactive). In test [6], the slope is 0.0052 (inactive).
